Source: article PMC12136788
Changes are numbered by the printed parent chain. In all, about 5,800 sequences were measured (“enrichment r”: median about 0.54, highest 2% from about 16 on). The entries come from a sample that favours the highest values as a whole.

B1: chr7:123541454:123541562:-|3pUTR|ENSG00000128609|unk|total|mutant (ssRNA)
RNA: GGGAGUUCUACAGUCCGACGAUCUCCACCGUGUCAUUUUAUUUCCGUCAUUAUUGAAUUAUACCAUUUACUCUGUUUUCUUACCGUCUUAAUUUUAUUAUAUUUUGUUGUUACUGUAUUAUAUUUGAAAACCUUCAAAUCCGACAACAGAGGAUUGAGCAUCA
B2: chr10:30313878:30313980:-|CDS|ENSG00000107951|unk|total|mutant (ssRNA)
RNA: GGGAGUUCUACAGUCCGACGAUCUGUUUUUAUAUUUAAGCCCUUCAUGUACUUACUCAUUUUUUCUUCUGUGUAAUAAUCUACCGGGAAGGGAGCAAAACAAACCUGAUUCUUCUCCUCUGUACAUUCAGAAUCCAUUUGAAACAACAGAGGAUUGAGCAUCA
B3: chr17:58090057:58090109:+|3pUTR|ENSG00000264364|msi1_unk|FALSE|overlapping (ssRNA)
RNA: GGGAGUUCUACAGUCCGACGAUCGGGUAGGAUUAGCUUGAAUCUUUUUUUUCUUUACAUUUUUCUCCUGUCUGCUCCCUGCUUAGCCCUCAGUUUCCUCAUUCCUCUGGAGUUCUCUUAGAGCAGCCCCUGUUGUUAGUUGGCCAACAGAGGAUUGAGCAUCA
B4: chr1:20742972:20743075:-|3pUTR|ENSG00000127483|unk|FALSE|unique (ssRNA)
RNA: GGGAGUUCUACAGUCCGACGAUCUAACCCUUUCUUAUUUGUAUUUGUUUUAGUAUUGUGAAGUUGUGUUAAAUAGUACUAGCUAGAAAUACAAAUUUCUGGUUAUCAUUUCUCUUCCCUGUGGCACUUGACAUUUUAAUUGUCCAACAGAGGAUUGAGCAUCA
B5: chr3:15254852:15254953:-|3pUTR|ENSG00000131370|msi1|total|mutant (ssRNA)
RNA: GGGAGUUCUACAGUCCGACGAUCAAACUGUUAAUUCUGUCACAGCCUGUAUAUUUCCGUCAUUUGUAAAUCUCUUCAUACAACCGUGACUUCUUUUUUGACUGAUACAGUAUCUUAAUUACAAGGUUAUUUUGUACUUGUCUUCAACAGAGGAUUGAGCAUCA
B6: chr19:57593639:57593745:+|3pUTR|ENSG00000171649|unk|total|mutant (ssRNA)
RNA: GGGAGUUCUACAGUCCGACGAUCUGAACCUUCUUAUUUCUCUACAUUCUUGCCAUACUUGGUAUGGUCCGUCUUUUUAAUUUCCGUUGUUUUAACCGCUGUAUAACCGCAUCUGUCUGUGAUUUUAUUGCAUUUUUCUGGUAUCAACAGAGGAUUGAGCAUCA
B7: chr19:57593639:57593745:+|3pUTR|ENSG00000171649|unk|FALSE|unique (ssRNA)
RNA: B6 RNA with C68U, C69A, C83U, C84A, C95U, C96A, C106U, C107A
B8: chr1:228494639:228494729:+|3pUTR|ENSG00000168159|msi1_unk|FALSE|overlapping (ssRNA)
RNA: GGGAGUUCUACAGUCCGACGAUCGCCAUCGUGUCUCAUCUUGCUGUUAUCUCUAGCUCUUUCCCUCCUCCCAUUUCCUUUAGUAGUUGAAUUUUGCAAAGCUUGUAGCAGUAGCUCAGUUGCCUGCAGCAUCCUUGUGUGUAGCAACAGAGGAUUGAGCAUCA
B9: chr1:228494639:228494729:+|3pUTR|ENSG00000168159|msi1_unk|total|mutant (ssRNA)
RNA: GGGAGUUCUACAGUCCGACGAUCGCCAUCGUGUCUCAUCUUGCUGUUAUCUCCCGCUCUUUCCCUCCUCCCAUUUCCUUCCGCCGUUGAAUUUUGCAAAGCUUGCCGCAGCCGCUCAGUUGCCUGCAGCAUCCUUGUGUGCCGCAACAGAGGAUUGAGCAUCA
B10: chr12:39618871:39619093:-|CDS|ENSG00000173208|unk|total|mutant (ssRNA)
RNA: GGGAGUUCUACAGUCCGACGAUCUAUUAUGAUGUUCUCCCAAUCUGUGGCUCACUUGUAUUCCAAUCUGACCAAACCUAUUUCCGAUGUAAUGCUGACCUCCUAUACACUCAUUCAAACUGCUACAUCCAGAGGAGCAAGCCCCAACAGAGGAUUGAGCAUCA
B11: chr8:17753977:17754079:-|CDS|ENSG00000129422|unk|FALSE|bound_elsewhere (ssRNA)
RNA: GGGAGUUCUACAGUCCGACGAUCAAAAAAGCAGAAAUUCUAAUUAACAAGACACAUAAGCAGCAGUUUAAUAAACUCAUUACUAGCCAGGCUGUGCAUGUUACAACUCAUUCUAAAAAUGCUUCACACAGGGUUCCAAGAACACAACAGAGGAUUGAGCAUCA
B12: chr1:152032676:152032810:-|CDS|ENSG00000163191|unk|FALSE|unique (ssRNA)
RNA: GGGAGUUCUACAGUCCGACGAUCGGACCCUGGUGUCCUUGACCGCAUGAUGAAGAAACUGGACACCAACAGUGAUGGUCAGCUAGAUUUCUCAGAAUUUCUUAAUCUGAUUGGUGGCCUAGCUAUGGCUUGCCAUGACUCCUUCAACAGAGGAUUGAGCAUCA
B13: chr2:27041412:27041530:+|3pUTR|ENSG00000119777|msi1_unk|total|mutant (ssRNA)
RNA: GGGAGUUCUACAGUCCGACGAUCACUUCAAAAUGCCCAGCCUGCCCCAAAUGCCUCUAAGCCCCUCCCUGUCCCCUCCCUUGCCGUCCUACUUCUUCCAACUUUCCAUUCCCCAUCAUGCUGGGGGUCUUGGUCACAAGGCUCCAACAGAGGAUUGAGCAUCA
B14: chr11:49981574:49982501:-|CDS|ENSG00000221954|control|control|control (ssRNA)
RNA: GGGAGUUCUACAGUCCGACGAUCGAACAAUAGCUUGGAGGGGAGGUGUAAAGCCCUCUCCACCUGUAUUUCUCACAUCAUAGUAGUUGUCUUAUUCUUUGUGCCCUGUAUAUUUGUGUAUCUGCGCUCAGUGACCACUCUGCCCAACAGAGGAUUGAGCAUCA
B15: chr12:39553730:39553837:-|3pUTR|ENSG00000173208|unk|FALSE|unique (ssRNA)
RNA: GGGAGUUCUACAGUCCGACGAUCGAAGUAUGUUAAGCUAAGCACAGAGAAAAAAAGGCAGCAAGACAUGUUUUAUAAGAUUUUAGCAUUAAGGAAGUAUAUGAUCUGACUUUUCAGAAGAAAAUAAACAAAUGCAUUAUGUAACAACAGAGGAUUGAGCAUCA
B16: chr15:34980028:34980129:-|3pUTR|ENSG00000198146|msi1|FALSE|unique (ssRNA)
RNA: GGGAGUUCUACAGUCCGACGAUCGGUUCUGUUAUUUAAGCCUGUUCUAAGUUUGAUCAAAUGGCAAUGACUAGGUCUAGUUUUAGUUUUUAUUUUUGCAGGAGUCUAUUGCUAAAGAAUUUUAUUUUGAUGCUUGUUAAAUUUCAACAGAGGAUUGAGCAUCA
B17: chr7:157269180:157269282:+|3pUTR|ENSG00000009335|unk|FALSE|unique (ssRNA)
RNA: GGGAGUUCUACAGUCCGACGAUCAUUUUAGGUUGUUUUAUGUUGAAUGUUCUAUAUCUUAUUAGUUAAUUUGUAUAUUUUAUUAGUAUUUUGGAAAUAGCAUAUCUGAGACUGAAGAGAAAUUGACAAUUCACUUAUUUGUGGCAACAGAGGAUUGAGCAUCA
B18: chr10:11920118:11920232:-|3pUTR|ENSG00000151461|unk|total|mutant (ssRNA)
RNA: GGGAGUUCUACAGUCCGACGAUCGCCGUAUAUUCCGUCGGAGAGCACAUCUGUAUGCGACAACUUGAUUACAUCUUUUUUUCCCGCUAUUUUGCAUUUUUUCUUUUACCAUGUUUCAGUUUCUGCAUGCCGAUUUAAAUAAAACAACAGAGGAUUGAGCAUCA
B19: chr11:35231809:35232301:+|3pUTR|ENSG00000026508|msi1|FALSE|unique (ssRNA)
RNA: GGGAGUUCUACAGUCCGACGAUCACAACACCAAGAAUUGAUUUUGUAGCCAACAUUCAUUCAAUACUGUUAUAUCAGAGGAGUAGGAGAGAGGAAACAUUUGACUUAUCUGGAAAAGCAAAAUGUACUUAAGAAUAAGAAUAACAACAGAGGAUUGAGCAUCA
B20: chr15:34980028:34980129:-|3pUTR|ENSG00000198146|msi1|total|mutant (ssRNA)
RNA: B16 RNA with U71C, A72C, U77C, A78C, U83C, A84C
B21: ENSG00000114744:stop:overlap|stop_codon|ENSG00000114744|stop_codon|NA|stop_codon (ssRNA)
RNA: GGGAGUUCUACAGUCCGACGAUCAACAAGCAUUGGAAGAGAUGAAGACAAAUCACUGUAGGAGAGUUGUUCGCAACAUCAAGUAGUACCAGUUUUAAGGUUUUAAUUCAUUUGAAUCACUUAUGAAUUGAUGAUAUACAGCAACAACAGAGGAUUGAGCAUCA
B22: ENSG00000070961:be:win_5801|3pUTR|ENSG00000070961|bound_else_gene|NA|bound_elsewhere_windowed (ssRNA)
RNA: GGGAGUUCUACAGUCCGACGAUCGAAAAGGGAAAUGUUUUCAGUUUUCUUUUUUAUUUUGGUUAUGCUUAAAUAUGAAUGUAAUUACCAAAAGAUUUAGAAGUGCAUGUGCUUUGGAGGAUUUGUAUUGAGCUUUUACAGUAUCAACAGAGGAUUGAGCAUCA
B23: ENSG00000070961:be:win_4501|3pUTR|ENSG00000070961|bound_else_gene|NA|bound_elsewhere_windowed (ssRNA)
RNA: GGGAGUUCUACAGUCCGACGAUCCCUUUUGUUCAGAAUUUAGUAGAUUGUUUAAUGCAGGACAUCAACUACAUAAUGAAAGAUGCUUGAAAUGCUUUUGUUAUUUCAGGCAAAUCAAAUUAAAUCAGACUAUCAAACUACAAGCAACAGAGGAUUGAGCAUCA
B24: chr15:83017406:83017507:-|3pUTR|ENSG00000064726|msi1|total|mutant (ssRNA)
RNA: GGGAGUUCUACAGUCCGACGAUCGGCCUAAUAAAAUGCCCAAGAAAAUAUUCAGUGCAUUUACCGAGAAGGAUAUUUUGCCGCCGUACCGUAAUGUGUUAUGCCGUACAGUUUUAAAGCUAUAAAUGGAAUUUUGUGUAAAUUCAACAGAGGAUUGAGCAUCA
B25: chr10:11920118:11920232:-|3pUTR|ENSG00000151461|unk|FALSE|unique (ssRNA)
RNA: B18 RNA with C25U, C26A, C34U, C35A, C83U, C84A, C129U, C130A
B26: chr15:83017406:83017507:-|3pUTR|ENSG00000064726|msi1|FALSE|unique (ssRNA)
RNA: B24 RNA with C63U, C64A, C80U, C81A, C83U, C84A, C88U, C89A, C103U, C104A

target: MSI1 full-length (mouse, UniProt Q61474 1-362); experiment: nsRBNS (natural sequence RNA bind-n-seq); RBNS binding buffer (assumed for nsRBNS): 25 mM Tris pH 7.5, 150 mM KCl, 3 mM MgCl2, 0.01% Triton X-100, 500 ug/ml BSA, 20 U/ml SUPERase-In, 4 C; UNK is unkempt and MSI1 is Musashi-1; names of the RNAs are library labels; protein concentration not given here; high values mean tight binding
Sequence (Q61474 whole entry): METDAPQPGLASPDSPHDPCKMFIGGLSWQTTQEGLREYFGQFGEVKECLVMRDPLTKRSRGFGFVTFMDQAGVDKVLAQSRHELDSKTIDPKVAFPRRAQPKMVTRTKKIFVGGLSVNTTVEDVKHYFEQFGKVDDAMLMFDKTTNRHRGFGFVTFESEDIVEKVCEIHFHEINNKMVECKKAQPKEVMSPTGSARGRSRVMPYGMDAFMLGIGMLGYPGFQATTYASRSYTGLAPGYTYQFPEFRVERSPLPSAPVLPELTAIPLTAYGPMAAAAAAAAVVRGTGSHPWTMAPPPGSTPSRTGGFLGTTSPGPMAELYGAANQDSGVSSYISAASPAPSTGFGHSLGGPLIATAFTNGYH

Binder	binding signal [enrichment R]
B1	37
B2	0.482
B3	4.46
B4	3.75
B5	0.393
B6	1.4
B7	19.1
B8	21.5
B9	0.702
B10	0.621
B11	2.45
B12	0.264
B13	0.832
B14	2.83
B15	2.43
B16	77.2
B17	12.7
B18	0.709
B19	0.807
B20	0.774
B21	16.3
B22	1.05
B23	0.644
B24	0.489
B25	23.3
B26	44.9
